# Screening results deposited in PubChem by National Center for Advancing Translational Sciences (NCATS).
# gsp ag: agonists of gsp mutant (McCune-Albright syndrome); Potency, µM (top dose mostly 76.9 µM), without a hit: top-dose activation (cAMP increase), hits mostly activators; gsp mutant cells, cAMP HTRF, 30 min; hit rate 0.13% among 340,000; active means well fitted activation curve with a large enough effect; inconclusive means small, poorly fitted or top-dose-only effect, or another doubt; inactive means no such curve, though single readings can be large or run the other way; cell line not stated here;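 further: phosphodiesterase inhibitor Ro 20-1724 added with compounds to block cAMP breakdown; potency means the concentration at half of the fitted maximal effect; nearly all actives have a fitted effect of over 60% in size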
#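 Cells in DMEM/10% FBS with G418 were pretreated with compounds in DMSO plus […] (300 uM stock) for 30 min at 37C. cAMP was measured by HTRF (cAMP-d2 plus anti-cAMP antibody-K) after 30 min at room temperature.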
# gsp antagonist: antagonizes gsp, the McCune-Albright syndrome mutation; gsp-mutant cells, cAMP HTRF, 30 min; Potency, µM (doses to about 76.9 µM), for inactives: top-dose activity change, negative = inhibition, most hits filed as inhibitors; hit rate 0.4% among 340,000; AID 624288; calls by dose curve; cell line not stated here;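 further: intracellular cAMP measured with PDE inhibitor Ro 20-1724 present during compound exposure; potency means the concentration at half of the fitted maximal effect; on the % scale 0 is the no-effect control and ±100 the full control effect; nearly all actives have a fitted effect of over 65% in size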
#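 Measurement of cellular cAMP by homogeneous time-resolved fluorescence following a 30 min compound exposure at 37C. The PDE inhibitor […] was present throughout; the assay buffer was DPBS with 0.05% BSA and 0.005% Tween 20.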
# pAkt inh: Akt phosphorylation inhibition | activity change, % for hits at 50 µM | hit rate 0.32% among 360,000 | Neuro2A IGF-stimulated pAkt S473 HTRF, 20 min; hits give low values; in the data active means activity change below about -80%; inconclusive means mostly about -51% to -80%; further: on the % scale 0 is the no-effect control and ±100 the full control effect
#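 Neuro2A cells in DMEM with 0.5% FBS, overnight at 37 deg C, given compound at single 50 µM final, then IGF (6 nM final) for 20 min at 37 deg C. Lysed; phospho-Akt Ser473 by HTRF after 24 h, 665/615 ratio.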
# hERG WT inh: KCNH2 (human, wildtype) channel inhibition; Q12809; U2OS, BacMam KCNH2, thallium flux FluxOr; hits give low values; activity change, % at 1.84 µM; hit rate 0.37% among 340,000;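 active means maximum activity change below -70%; inconclusive means maximum activity change between -70% and -50%; inactive means maximum activity change above -50%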; further: on the % scale 0 is the no-effect control and ±100 the full control effect
# Target sequence (Q12809 whole entry, looked up): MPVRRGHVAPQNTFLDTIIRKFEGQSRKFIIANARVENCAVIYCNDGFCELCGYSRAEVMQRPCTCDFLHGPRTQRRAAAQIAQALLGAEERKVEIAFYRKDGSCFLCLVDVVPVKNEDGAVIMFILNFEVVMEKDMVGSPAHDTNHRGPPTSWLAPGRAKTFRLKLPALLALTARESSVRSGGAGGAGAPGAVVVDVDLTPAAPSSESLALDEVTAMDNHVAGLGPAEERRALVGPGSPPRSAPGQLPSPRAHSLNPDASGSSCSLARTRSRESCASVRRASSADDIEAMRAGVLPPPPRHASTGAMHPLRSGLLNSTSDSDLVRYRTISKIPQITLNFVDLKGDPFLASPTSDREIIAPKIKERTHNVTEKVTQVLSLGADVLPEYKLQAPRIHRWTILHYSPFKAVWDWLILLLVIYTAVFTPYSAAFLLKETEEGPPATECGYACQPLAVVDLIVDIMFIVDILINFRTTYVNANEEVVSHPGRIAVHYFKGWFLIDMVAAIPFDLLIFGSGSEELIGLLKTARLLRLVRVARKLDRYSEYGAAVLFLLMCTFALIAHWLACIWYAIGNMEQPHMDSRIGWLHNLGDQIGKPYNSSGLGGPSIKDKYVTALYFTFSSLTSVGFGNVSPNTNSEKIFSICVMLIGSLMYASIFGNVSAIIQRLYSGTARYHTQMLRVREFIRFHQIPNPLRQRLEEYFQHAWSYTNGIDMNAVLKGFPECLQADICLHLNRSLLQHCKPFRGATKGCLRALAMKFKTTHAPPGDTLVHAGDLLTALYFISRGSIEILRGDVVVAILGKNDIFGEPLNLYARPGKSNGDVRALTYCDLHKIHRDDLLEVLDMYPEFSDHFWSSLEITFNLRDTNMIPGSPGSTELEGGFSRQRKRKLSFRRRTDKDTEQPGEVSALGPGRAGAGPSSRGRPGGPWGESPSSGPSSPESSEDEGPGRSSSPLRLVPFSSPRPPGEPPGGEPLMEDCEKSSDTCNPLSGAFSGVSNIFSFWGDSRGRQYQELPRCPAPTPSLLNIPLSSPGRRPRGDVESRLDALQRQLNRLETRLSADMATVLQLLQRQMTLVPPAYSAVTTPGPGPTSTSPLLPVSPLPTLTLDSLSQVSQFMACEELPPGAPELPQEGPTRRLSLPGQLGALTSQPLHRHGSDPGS
#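 U2OS cells transduced with wild-type KCNH2 virus are loaded with FluxOr dye for 45 min, and thallium flux is measured in kinetic reads before and after stimulation buffer. Rate constants are normalized to DMSO controls.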
# Glioma ERSR ind: inducers of ER stress response in human glioma cells; AID 602332; hit rate 0.02% among 420,000; Potency, µM, without a hit: at the highest dose activation, usual class: activators; U87-MG GRP78 promoter luciferase reporter, 16 h; active means well fitted activation curve with a large enough effect; inconclusive means small, poorly fitted or top-dose-only effect; inactive means no such curve, though single readings can be large or run the other way; further: potency means the concentration at half of the fitted maximal effect; series mostly up to about 76 µM; % of control where 0% means no effect; nearly all actives have a fitted effect of over 35% in size
#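 ERSR induction read as luciferase luminescence (Bright-Glo, 10 min at room temperature) in stably transfected human U87-MG glioma cells exposed to compounds for 16 h, using GRP78 as sensor.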
# KCNH2 3.1 block: KCNH2 3.1 (human) potassium channel inhibition; U2OS KCNH2 3.1, thallium flux FluxOr; hits give low values; activity change, % (tested at about 1.8 µM); AID 720553; hit rate 0.95% among 340,000;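 active means maximum activity change below -70%; inconclusive means maximum activity change from -70% to -50%; inactive means maximum activity change above -50%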;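 further: thallium influx rate constant from kinetic fluorescence after stimulation buffer; on the % scale 0 is the no-effect control and ±100 the full control effect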
#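 FluxOr-based Tl+ influx in U2OS cells transduced with KCNH2 3.1 virus; rate constants normalized to DMSO controls.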
# An asterisk follows results filed as active; i = inactive; ? = inconclusive; · = no result shown; [ ] = dose if it differs, or a comment. Hits are enriched below; roughly 1.6% of the tested compounds scored in any of these assays.
SMILES,gsp ag,gsp antagonist,pAkt inh,hERG WT inh,Glioma ERSR ind,KCNH2 3.1 block
O=C(OCc1nc2ccccc2[nH]1)C12CC3CC(CC(C3)C1)C2,10.6%,35.5µM*,i,-22.9,-0.3%,4.0
C=CCC1(c2ccccc2)Oc2ccc(C)cc2-c2nc3cc(Cl)c(Cl)cc3nc21 (stereo not given),·,·,·,·,-3.3%,·
COc1ccc(NC(=O)CC(C)NCCCN2CCCC2=O)cc1 (stereo not given),2.0%,13.4%,i,-332.8*,3.9%,7.5
CCc1ccc(CN2CCC(n3nccc3NC(=O)c3ccccc3C)CC2)cc1,-18.1%,1.5%,i,-3.6,-9.4%,-101.0*
COc1ccc(CN2CCC(C(=O)c3ccc(Cl)cc3)CC2)cc1,-6.8%,1.4%,i,-110.2*,-0.4%,-96.9*
CC(C)CCC(CCN1CCCC1)c1ccc2c(c1)OCO2 (stereo not given),14.5%[15.4 µM],6.7%,i,?,-2.4%,-104.7*
O=C(NC(=S)N1CCN(c2ccc([N+](=O)[O-])cc2Cl)CC1)c1ccco1,-3.5%,-1.5%,i,-29.1,-3.1%,-73.2*
O=C(NCCc1nnc2n1CCN(Cc1ccc3c(c1)CCO3)CC2)c1ccco1,·,·,·,·,-7.5%,·
COc1ccc(C(=O)OCC(=O)NC(C)CCc2ccccc2)cc1OC (stereo not given),?,7.1%,i,-77.3*,-2.5%,80.1
CCCCCCCCCCCCCCCCCC(=O)OCCO,·,·,·,·,-4.4%,·
Cc1ccc2sc(N3CCN(C(=O)c4ccc([N+](=O)[O-])o4)CC3)nc2c1C,-18.0%[15.4 µM],7.8%,i,-139.0*,-5.6%,-201.1*
CN(CCO)C(=O)c1cn(C2CCCN(Cc3ccc4ccccc4c3)C2)nn1 (stereo not given),·,·,·,·,-5.2%,·
Cc1c(/C=C/c2ccnc3ccccc23)ccc(N(C)C)c1C,·,·,·,·,0.3%,·
CN1C(=O)CSc2ccc(NC(=O)N3CCN(c4ccccn4)CC3)cc21,-1.4%,8.6%,i,-3.0,-0.3%,7.4
O=C(O)c1cc(-c2ccc(N3CCOCC3)cc2)nn1-c1ccc(F)cc1F,22.1%,-10.1%,i,-9.8,-4.9%,·
CN1/C(=C/C(=O)c2ccc(Cl)cc2)Sc2cc3c(cc21)OCO3,-76.5%,31.6µM*,i,1.0,2.0%,-0.3
Cc1ncoc1C(=O)NCc1nc(-c2cccc(NC(=O)c3ccccn3)c2)oc1C,·,·,·,·,-4.2%,·
O=C(NCCc1nnc2n1CCN(Cc1ccc(F)c(F)c1)CC2)c1ccoc1,·,·,·,·,-4.3%,·
COc1ccc(Nc2nc3ccccc3nc2NS(=O)(=O)c2cccs2)c(OC)c1,-13.0%,-9.0%,i,-3.0,-2.5%,1.3
COc1cc(-c2cc(C)c3cccc(OC)c3n2)cc2c1OCCN(C(=O)CC1NC(=O)c3ccccc31)C2 (stereo not given),·,·,·,·,-4.3%,·
Cc1cccc(N2C(=O)C(O)=C(C(=O)c3cccs3)C2c2ccc(F)cc2)n1 (stereo not given),?,8.7%,i,-226.8*,-2.3%,-21.3
CC(C)(C)n1ncc2c(=O)n(Cc3c(F)ccc(Cl)c3Cl)cnc21,·,·,·,·,-1.9%,·
Cc1ccccc1NC(=O)C(Cl)=C(Cl)Cl,-1.7%,-18.4%,i,-6.4,35.5µM*,·
CN(CCO)C(=O)c1cn(C2CCN(Cc3c(F)cccc3Cl)CC2)nn1,·,·,·,·,-4.1%,·
Cc1ccc(Sc2c(C=O)c3ccccc3n2C)cc1,17.8µM*,-3.9%,i,1.4,-7.0%,-1.5
SMILES,gsp ag,gsp antagonist,pAkt inh,hERG WT inh,Glioma ERSR ind,KCNH2 3.1 block
Cc1ccc(C(=O)C2=C(O)C(=O)N(c3ncccn3)C2c2ccc(F)cc2)o1 (stereo not given),46.1%[15.4 µM],20.2%,i,-11.9,-4.5%,0.8
CCOc1ccccc1CN1CCNC(=O)C1CC(=O)N(C)Cc1cnccn1 (stereo not given),-20.8%[15.4 µM],2.8%,i,8.9,-3.9%,-114.5*
O=P(O)(O)OC1[C@H](O)[C@H](OP(=O)(O)O)C(OP(=O)(O)O)[C@H](OP(=O)(O)O)[C@H]1O (stereo not given in full),·,·,·,·,-3.3%,·
O=C(CSc1nc2ccsc2c(=O)n1CC1CCC(C(=O)O)CC1)c1ccc(F)cc1 (stereo not given),?,?,i,-0.7,-0.8%,3.3
O=C(Nc1cccc(S(=O)(=O)N2CCCCCC2)c1)c1ccc(Cl)nc1,-12.0%,?,i,5.2,-3.2%,7.1
CC(C)CSC1=NSC2=NC(=O)/C(=C\c3cccs3)C(=N)N12,-14.6%[15.4 µM],-12.5%,i,4.1,-2.5%,2.0
COc1cc(C(=O)Nc2cccc(-c3nc4ncccc4o3)c2C)cc(OC)c1OC,5.1%,3.3%,?,-10.7,1.9%,6.7
CCNc1nc(Oc2ccc(C(=O)OC)cc2)nc(SC)n1,0.3%,-5.7%,i,-4.1,-0.9%,-4.2
NC(=O)c1ccc2[nH]ccc2c1,·,·,·,·,0.6%,·
CC1CCc2c(sc3nc(CN4CCN(S(=O)(=O)c5ccccc5[N+](=O)[O-])CC4)[nH]c(=O)c23)C1 (stereo not given),10.3%[15.4 µM],-18.5%,i,-11.6,-1.3%,-73.4*
COc1ccccc1NC(=O)c1oc2ccccc2c1NC(=O)c1cc(OC)c(OC)c(OC)c1,21.4%,26.4%,-93.5%*,-10.2,0.4%,12.5
CC(=O)/C=C/c1ccc2c(c1)S(=O)(=O)N(C1CCCC1)[C@H]2CC(C)=O,·,·,·,·,-11.8%,·
COc1cccc(CN2CCN(C(=S)NCc3ccc(Cl)cc3)CC2)c1,-11.3%,-10.7%,i,15.4,-2.3%,-74.5*
COc1cccc(C2/C(=C(/O)c3ccc4c(c3)CC(C)O4)C(=O)C(=O)N2CCCn2ccnc2)c1 (stereo not given),12.6µM*,-7.4%,i,6.6,4.8%,-7.1
COc1ccc(NC(=O)NCCCN2CCCC2=O)cc1,2.9%,-12.8%,i,-1.7,-1.3%,35.7
Cn1cc(C(=O)c2ccc(Cl)cc2)cc1-c1nc2ccccc2n1C,?,35.5µM*,i,-10.1,-6.1%,1.1
COc1ccc(C(=S)N2CCOCC2)cc1OC(=O)c1ccccc1,?,2.8%,i,-22.1,-4.6%,-3.1
CC(=O)c1ccc(Nc2c3c(nc4ccccc24)CCCC3)cc1,-11.7%,-0.5%,i,-76.7*,-0.1%,-9.8
CN(CC1CCN(CCc2cccc(C(F)(F)F)c2)CC1)C(=O)c1ccc(F)cc1,-31.7%,-4.1%,i,?,-0.4%,-78.9*
O=C(NCCc1ccccc1)C1CCCN(S(=O)(=O)c2cccnc2)C1 (stereo not given),-20.0%,-9.4%,i,-253.9*,1.1%,11.7
O=C(CSc1nncs1)Nc1cc(S(=O)(=O)N2CCOCC2)ccc1N1CCCC1,22.4µM*,8.6%,i,-1.2,-3.4%,-3.9
